An excerpt weighted towards active compounds, which were near 21% of everything screened.
HCV inh: inhibitors of hepatitis C virus infection. Huh7.5.1 HCVcc-Cre infection, luciferase reporter, 44 h. Potency, µM (series often up to 41.8 µM), for inactives: at the top dose activity change, negative = inhibition, hits mostly inhibitors. 3.4% of 340,000 active; further: potency means the concentration at half of the fitted maximal effect; on the % scale 0 is the no-effect control and ±100 the full control effect
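Luciferase read-out (15 sec integration) after a 15 min room-temperature substrate step quantifies HCVcc-Cre infection. Cells, 1,000 per well, had compound added 4 h post-plating, then virus at ~0.5 moi, and were cultured 44 h.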
HCMV inh: inhibitors of human cytomegalovirus | HFF cells, HCMV-luciferase reporter, 72 h; hits give low values | activity change, negative = inhibition, % at 57.5 µM | 4.5% of 410,000 active | AID 1259415; in the data active means activity change below about -60%; inconclusive means no clear call, values can overlap the other calls; inactive means above about -39%; further: on the % scale 0 is the no-effect control and ±100 the full control effect
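Luciferase read-out from HCMV-luciferase-infected HFFs (MOI 1 PFU/cell) 72 h post infection at 37C; compounds added after 16 h cell attachment; activity normalized between buffer-only basal and Salinomycin (10uM) inhibitor controls.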
Pf growth 48h: inhibits P. falciparum growth in the first generation, 48 h | Potency, µM (titrated, usually from 28.7 µM), for inactives: at the top dose activity change, negative = inhibition, hits mostly inhibitors | 5.9% of 310,000 active | P. falciparum luciferase growth in erythrocytes, 48 h; further: potency means the concentration at half of the fitted maximal effect; on the % scale 0 is the no-effect control and ±100 the full control effect
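Cell-based growth assay: transgenic P. falciparum expressing firefly luciferase, cultured in red cells within RPMI 1640 containing 0.5% w/v Albumax, 24 mM bicarbonate and gentamycin. A drop in luciferase activity indicates inhibition.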
Cycloheximide cs: counter-screen hit for Shiga toxin inhibitors, cycloheximide | 12% of 300,000 active | cell reporter, cycloheximide protein synthesis inhibition counterscreen | max response, %; in the data active means max response mostly above about 13%, no sharp cut-off; inactive means mostly below about 14%; further: read at 38.3 µM for the half of the compounds with a filed dose; 0% is about no effect
Pf growth 96h: P. falciparum growth inhibition at 96 hours | P. falciparum luciferase reporter growth, 96 h | Potency, µM (highest dose often 28.7 µM), without a hit: at the highest dose activity change, negative = inhibition, actives largely listed as inhibitors | 6.9% of 320,000 active; further: potency means the concentration at half of the fitted maximal effect; on the % scale 0 is the no-effect control and ±100 the full control effect
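Delayed-death screen, second-generation endpoint: infected erythrocytes, 2% hematocrit, 0.05% parasitemia final; 96 hours at 37 C, 5% CO2; luciferase detection reagent; luminescence decrease equals reduced growth.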
Shiga toxin inh: Shiga toxin inhibition | AID 2315 | Vero cells, Shiga toxin protein synthesis inhibition reporter | 9.2% of 290,000 active | inhibition, % at 38.7 µM; in the data active means inhibition mostly above about 28%, no sharp cut-off; inactive means mostly below about 43%; further: 0% is about no effect
* hit, by the source's call; ? = inconclusive; . = no result shown; [ ] = dose if it differs, or a comment. Unless noted, the call rests on the fitted dose curve; in most records, active means well fitted inhibition curve with a large enough effect; inconclusive means small, poorly fitted or top-dose-only effect, or another doubt; inactive means no such curve, though single readings can be large or run the other way.

SMILES	HCV inh	HCMV inh	Pf growth 48h	Cycloheximide cs	Pf growth 96h	Shiga toxin inh
Cc1cc(NCc2ccccn2)n2ncc(-c3ccc(Cl)cc3)c2n1	?	-38	33%	29*	36%	48*
O=C(Nc1ccccc1Cc1ccccc1)c1oc2ccccc2c1COc1ccccc1	8%	26	?	-2	10µM*	-4
CCOc1ccc(C(CC(=O)O)n2cnnn2)cc1 (configuration not stated)	16%	-29	-1%	-2	?	28
O=C1c2ccccc2C(=O)N1CC(=O)N1c2ccccc2CCc2ccccc21	20%	33	?	2	?	-14
COCC(C)N=C1SCCN1Cc1ccccc1 (configuration not stated)	11%	-9	2%	-7	3%	-6
c1cncc(-c2noc(-c3ccco3)n2)c1	14%	40	180%	56*	?	87*
Cc1ccc(/C=N\Nc2nc3ccc(Cl)cc3[nH]2)o1	-15%	-23	2.6µM*	41*	2.3µM*	119*
COC(=O)[C@@]1(Cc2ccc(F)cc2)[C@H]2c3cc(C(=O)N(C)C)n(CCN4CCOCC4)c3C[C@H]2CN1C(=O)c1ccccc1	.	-20	.	.	.	.
O=C(CCC1N=C2c3ccccc3N=C(SCc3ccc(F)cc3)N2C1=O)NC1CCCCC1 (configuration not stated)	.	2	.	.	.	.
Cc1cc(=O)oc2c(CN3CCCCC3)c(O)ccc12	20%	11	.	.	.	.
O=C(NCc1cccnc1)c1ccc(S(=O)(=O)N2CCCCCC2)cc1	-1%	?	0%	5	-2%	7
CNc1cc(C)c(C#N)c2nc3ccccc3n12	-15%	3	7%	-1	?	7
Cc1ccc(N2C(=O)CS(=O)(=O)C23C(=O)N(C)c2ccccc23)cc1F (configuration not stated)	.	0	.	.	.	.
CCOc1cc(C(=O)NCCc2sc(-c3ccc(F)cc3)nc2C)cc(OCC)c1OCC	.	18	.	.	.	.
COc1cccc(OCc2cc(C(=O)N3CCN(C(C)=O)CC3)no2)c1	21%	0	18%	60*	?	104*
CCOC(=O)CSCC(=O)Nc1c(C(=O)C2CC2)oc2ccccc12	20%	19	-11%	-3	5.9µM*	10
Oc1c(Cl)cc(Cl)c(Cl)c1CN1CCOCC1	-4%	1	.	.	.	.
CCOC(=O)c1ccc(NCCOC)c([N+](=O)[O-])c1	-26%	-30	86%	40*	6%	88*
Cc1cc(C)c(NC(=O)C2CCN(c3nnc(C)c4c(C)n(-c5ccccc5)nc34)CC2)c(C)c1	.	0	.	.	.	.
CN(CC(=O)Nc1ccc(F)c(F)c1F)C(=O)C1COc2ccccc2O1 (configuration not stated)	7%	?	.	.	.	.
O=C(/C=C\Nc1ccc2c(c1)OCO2)c1cccs1	6%	-12	25%	6.9*	48%	66*
Nc1nc(SCc2ccc3c(c2)OCCO3)n[nH]1	4%	70	38%	21	18%[5.75 µM]	71*
CSc1ccccc1C(=O)Nc1ccc2c(c1)CCC2	8%	66	101%	21	92%	41*
CCCCn1c(N)c(N(CCOC)C(=O)c2ccc(-c3cccc(C(F)(F)F)c3)o2)c(=O)[nH]c1=O	-3%	-31	13µM*	.	7.4µM*	.
COc1ccc(-c2cn3cc([N+](=O)[O-])ccc3n2)cc1OC	-6%	?	289%	41*	471%	80*
SMILES	HCV inh	HCMV inh	Pf growth 48h	Cycloheximide cs	Pf growth 96h	Shiga toxin inh
Cc1nc(-c2ccc(OCC(C)C)c(C#N)c2)sc1C(=O)O	.	58	.	.	.	.
O=C(Cn1c(=O)c2cccn2c2cccnc21)NCc1cccc(F)c1	.	-14	.	.	.	.
C=Cc1ccc(Cn2c(SCC(=O)N3CCN(c4ccc(F)cc4)CC3)nc3ccccc32)cc1	.	-3	.	.	.	.
COc1cccc(CNS(=O)(=O)c2cc(CN3C(=O)c4cccnc4C3=O)ccc2OC)c1	15%	-21	17%	2	32%	-4
Cc1ccnc(Nc2nc(-c3sc(C)nc3C)cs2)c1	8.9µM*	-107*	.	.	.	.
CCOC(=O)C1CCN(C(=O)C2COc3ccccc3C2)CC1 (configuration not stated)	.	-24	.	.	.	.
O=C(Nc1cccnc1)c1cccs1	?	?	30%	8	6%	5
O=C1CSC(=S)N1c1cccnc1	7%	2	.	-2	13µM*	-28
CCCS(=O)(=O)c1nc(S(=O)(=O)c2ccc(C)cc2)c(N2CCCC(C)C2)s1 (configuration not stated)	?	?	?	-1	?	-3
C/C(CC(=O)Nc1ccc2ccccc2c1)=N\NC(=O)c1ccc(O)c(O)c1	-4%	-29	45%	38*	10%	86*
COc1ccc(/C=N/NC(=O)c2ccccc2O)cc1COc1ccccn1	10%	17	-18%	23*	0%	41*
Cc1ccc2[nH]c(=O)c3cc(C(=O)N(C)c4ccc(Br)cc4)sc3c2c1	.	31	.	.	.	.
COc1cccc(NC(=O)c2ccc(CN3CCc4ccccc4C3)cc2)c1	1µM*	?	?	12	?	43
COc1ccc(S(=O)(=O)N(CC(=O)Nc2ccc(S(=O)(=O)N3CCOCC3)cc2)Cc2ccc(F)cc2)cc1	?	-28	15µM*	-2	?	-9
CCc1nc2ccc(C(=O)NCCc3ccc(OC)c(OC)c3)cc2nc1CC	?	-21	-11%	-6	?	3
Cc1ccccc1NC(=S)N1CCN(c2ccccc2)CC1	13%	34	?	-1	?	.
CCN1C(=O)/C(=C/C=C2\N(CC)c3cc(S(=O)(=O)N(C)C)ccc3N2c2ccccc2)SC1=S	?	?	?	1	13µM*	15
N#Cc1c(SCc2ccc(Cl)cc2)sc(C(=O)c2ccccc2)c1N	-15%	-15	1%	4	?	14
O=C(C1CCN(S(=O)(=O)c2cccs2)CC1)N1CCCC(C(F)(F)F)C1 (configuration not stated)	18%	-98*	-13%	17*	276%	33
COc1ccc(S(=O)(=O)N2CCN(C(=O)C3CCCO3)CC2)cc1 (configuration not stated)	22%	3	-2%	-1	-1%	-2
Cc1ccccc1CS(=O)(=O)c1cnc2ccccc2n1	?	?	15µM*	10	.	-3
Cc1cccc(N2CCN(C(=O)CN3C(=O)C4CC=CCC4C3=O)CC2)c1C (configuration not stated)	3%	43	36%	28	135%	76*
CCNC(=O)C1(C)CCCN(C(=O)c2cc(OC)ccc2Br)C1 (configuration not stated)	.	17	.	.	.	.
C=CCc1ccccc1OCC(O)Cn1ccnc1C (configuration not stated)	?	-36	-6%	-2	1.5µM*	22
N#Cc1c(-c2ccc(Cl)cc2)ccnc1N1CCOCC1	-24%	?	?	26*	4.7µM*	46*
O=C(Cc1ccc(Cl)cc1Cl)Nc1ccncc1	8.9µM*	-66*	?	8	?	-16
CCCCNC(=O)c1cnc2sc(N3CCCCCC3)nn2c1=O	.	-5	.	.	.	.
